Measurements published in the supplement of paper PMC6658780.
Counter-ions that a name gives are not always drawn. ± gives the standard deviation of the averaged measurements.

tested on: Escherichia coli ATCC BAA-2469; assay: percent growth inhibition of drug alone vs DMSO control; higher = more growth inhibition; conditions: antibiotic (0.125x MIC): none (0.1% DMSO); 7 µM
Procedure: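 Prestwick drugs tested at 20 uM and 7 uM with an antibiotic at 0.125x MIC (16 mg/L when MIC >128 mg/L) against E. coli ATCC BAA-2469 (NDM-1) in CAMHB, 384-well plates, duplicate runs. Percent growth inhibition was computed from OD600 (24 h minus 0 h) relative to DMSO wells. Drug + DMSO-only wells are also given. […]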

SMILES	percent growth inhibition of drug alone [%]
O=C(N[C@H](CO)[C@H](O)c1ccc([N+](=O)[O-])cc1)C(Cl)Cl [Chloramphenicol]	27.7 ± 12
N[C@@H]1CCCCN(c2c(F)cc3c(=O)c(C(=O)O)cn(C4CC4)c3c2Cl)C1 [Besifloxacin hydrochloride]	3.86 ± 3.6
Cc1cn([C@H]2C[C@H](N=[N+]=[N-])[C@@H](CO)O2)c(=O)[nH]c1=O [Zidovudine, AZT]	102 ± 2.3
Cc1c(OCC(F)(F)F)ccnc1C[S+]([O-])c1nc2ccccc2[nH]1 (stereo not given) [Lansoprazole]	2.04 ± 3.3
Cc1nnc(NS(=O)(=O)c2ccc(N)cc2)s1 [Sulfamethizole]	2.42 ± 3
C#C[C@]1(O)CC[C@H]2[C@@H]3CCC4=C(CCC(=O)C4)[C@H]3CC[C@@]21C [Norethynodrel]	0.455 ± 0.56
CCOC(=O)c1ccc(N)cc1 [Benzocaine]	-0.533 ± 1.7
CCN(CC)CCNC(=O)c1cc(Br)c(N)cc1OC [Bromopride]	-0.123 ± 0.93
CS(=O)(=O)c1ccc([C@@H](O)[C@@H](CO)NC(=O)C(Cl)Cl)cc1 [Thiamphenicol]	4.47 ± 3.6
O=C1CN(/N=C/c2ccc([N+](=O)[O-])o2)C(=O)N1 [Nitrofurantoin]	5.87 ± 5.7
CCCCCCCCNC(C)C(O)c1ccc(SC(C)C)cc1 (stereo not given) [Suloctidil]	7.25 ± 11
CCOC(=O)c1ccc(OC(=O)CCCCCNC(=N)N)cc1 [Gabexate mesilate]	3.5 ± 6.5
CCCNC(C)(C)COC(=O)c1ccccc1 [Meprylcaine hydrochloride]	0.029 ± 2.2
Cn1c(=O)c2c(ncn2C)n(C)c1=O [Caffeine]	1.12 ± 0.78
Nc1nc(O)c2ncn(CCC(CO)CO)c2n1 [Penciclovir]	1.39 ± 3.5
CC(=O)OC[C@H]1O[C@@H]([S-])[C@H](OC(C)=O)[C@@H](OC(C)=O)[C@@H]1OC(C)=O.CCP(CC)CC.[Au+] [Auranofin]	5.6 ± 2.6
CO/N=C(\C(=O)N[C@@H]1C(=O)N2C(C(=O)O)=C(COC(N)=O)CS[C@H]12)c1ccco1 [Cefuroxime sodium salt]	-0.846 ± 2.2
COc1ccc2c(c1)c(CC(=O)OCC(=O)O)c(C)n2C(=O)c1ccc(Cl)cc1 [Acemetacin]	2.19 ± 1
NS(=O)(=O)c1cc2c(cc1C(F)(F)F)NC(Cc1ccccc1)NS2(=O)=O (stereo not given) [Bendroflumethiazide]	-1.67 ± 1.1
O=c1[nH]c(=O)n([C@H]2C[C@H](O)[C@@H](CO)O2)cc1C(F)(F)F [Trifluridine]	4.84 ± 4.7
Nc1nc(F)nc2c1ncn2[C@@H]1O[C@H](CO)[C@@H](O)[C@@H]1O [Fludarabine]	23 ± 20
Nc1c2ccccc2nc2ccccc12 [Aminacrine]	1.8 ± 0.95

same assay, conditions: antibiotic (0.125x MIC): none (0.1% DMSO); 20 µM

SMILES	percent growth inhibition of drug alone [%]
Cc1cn([C@H]2C[C@H](N=[N+]=[N-])[C@@H](CO)O2)c(=O)[nH]c1=O [Zidovudine, AZT]	115 ± 12
Cc1c(OCC(F)(F)F)ccnc1C[S+]([O-])c1nc2ccccc2[nH]1 (stereo not given) [Lansoprazole]	4.77 ± 4.3
Cc1nnc(NS(=O)(=O)c2ccc(N)cc2)s1 [Sulfamethizole]	-3.23 ± 2.1
C#C[C@]1(O)CC[C@H]2[C@@H]3CCC4=C(CCC(=O)C4)[C@H]3CC[C@@]21C [Norethynodrel]	5.02 ± 3.1
CCOC(=O)c1ccc(N)cc1 [Benzocaine]	1.27 ± 1.7
CCN(CC)CCNC(=O)c1cc(Br)c(N)cc1OC [Bromopride]	1.57 ± 1.2
CCCCCCCCNC(C)C(O)c1ccc(SC(C)C)cc1 (stereo not given) [Suloctidil]	10.4 ± 16
CCOC(=O)c1ccc(OC(=O)CCCCCNC(=N)N)cc1 [Gabexate mesilate]	0.291 ± 0.37
CCCNC(C)(C)COC(=O)c1ccccc1 [Meprylcaine hydrochloride]	-0.823 ± 0.32
Cn1c(=O)c2c(ncn2C)n(C)c1=O [Caffeine]	-1.35 ± 0.22
Nc1nc(O)c2ncn(CCC(CO)CO)c2n1 [Penciclovir]	-1.4 ± 2.5
CC(=O)OC[C@H]1O[C@@H]([S-])[C@H](OC(C)=O)[C@@H](OC(C)=O)[C@@H]1OC(C)=O.CCP(CC)CC.[Au+] [Auranofin]	20.1 ± 20
CO/N=C(\C(=O)N[C@@H]1C(=O)N2C(C(=O)O)=C(COC(N)=O)CS[C@H]12)c1ccco1 [Cefuroxime sodium salt]	-0.542 ± 0.39
COc1ccc2c(c1)c(CC(=O)OCC(=O)O)c(C)n2C(=O)c1ccc(Cl)cc1 [Acemetacin]	1.2 ± 0.59
NS(=O)(=O)c1cc2c(cc1C(F)(F)F)NC(Cc1ccccc1)NS2(=O)=O (stereo not given) [Bendroflumethiazide]	-1.13 ± 2.1
O=c1[nH]c(=O)n([C@H]2C[C@H](O)[C@@H](CO)O2)cc1C(F)(F)F [Trifluridine]	11.3 ± 6.5
Nc1nc(F)nc2c1ncn2[C@@H]1O[C@H](CO)[C@@H](O)[C@@H]1O [Fludarabine]	59.1 ± 4.9
Nc1c2ccccc2nc2ccccc12 [Aminacrine]	21 ± 13
